# GLP1R ag = agonists of human GLP-1 receptor | AID 624172 | Potency, µM (top dose mostly 45.6 µM), without a hit: at the highest dose activation, usual class: activators | HEK293 GLP-1R CRE-luciferase, luminescence, 4-6 h; cells express a hypersensitive GLP-1R form | 380,000 compounds, 0.007% hits | P43220; also: % of control where 0% means no effect
# Target sequence (P43220 whole entry, looked up): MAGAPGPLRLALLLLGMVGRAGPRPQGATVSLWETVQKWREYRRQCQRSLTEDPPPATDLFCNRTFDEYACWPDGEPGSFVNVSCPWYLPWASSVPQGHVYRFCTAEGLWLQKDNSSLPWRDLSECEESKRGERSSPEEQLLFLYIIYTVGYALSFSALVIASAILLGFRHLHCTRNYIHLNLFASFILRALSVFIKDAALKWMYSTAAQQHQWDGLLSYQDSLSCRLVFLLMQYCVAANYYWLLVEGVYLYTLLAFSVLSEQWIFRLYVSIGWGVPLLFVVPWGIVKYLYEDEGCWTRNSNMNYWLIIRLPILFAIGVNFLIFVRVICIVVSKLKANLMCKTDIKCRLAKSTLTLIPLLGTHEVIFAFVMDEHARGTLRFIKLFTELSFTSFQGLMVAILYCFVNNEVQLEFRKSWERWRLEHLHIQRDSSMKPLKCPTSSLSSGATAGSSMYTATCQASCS
# HEK293 tox = cytotoxic in the GLP-1 receptor inverse agonist counter-screen | Potency, µM (doses to about 38.3 µM), without a hit: at the highest dose activity change, negative = inhibition, hits mostly inhibitors | HEK293 cAMP-luciferase reporter cells, luminescence, 24 h | 410,000 compounds, 0.13% hits;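 also: loss of luciferase light is scored as toxicity; % is scaled to controls: 0 for no effect and ±100 for the full control effect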
#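 Quantitative HTS format, 1536 wells, 200 cells/uL seeded. Compounds: 23 nL, 24 h, 37 °C. Detection: luciferase reagent, luminescence at 12 min RT; decreased signal taken as cytotoxic.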
# PTHR1 agonist = activates the human parathyroid hormone receptor PTHR1. HEK293 GP2 PTHR1 cells, GloSensor cAMP luminescence, 1 h. Potency, µM (highest dose often 115 µM), for the others: top-dose activation, most hits filed as activators. 410,000 compounds, 0.075% hits. AID 743266; also: nearly all actives have a fitted effect of over 55% in size
#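 HEK-293-derived GP2 cells expressing PTHR1 and a GloSensor cAMP reporter, 3,000/well, plated overnight, given luciferin plus IBMX (each 0.5 mM as added) for 1 h at 37 °C, then compound for 1 h at 37 °C. Luminescence was read after 15 min at room temperature.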
# GLP-1R inv ag = acts as inverse agonist at human GLP-1 receptor; Potency, µM (doses to about 38.3 µM), for the others: top-dose activity change, negative = inhibition, hits mostly inhibitors; AID 624417; P43220; HEK293 GLP-1R CRE-luciferase, luminescence, 24 h; GLP-1R form is constitutively active; 410,000 compounds, 1.6% hits; also: % is scaled to controls: 0 for no effect and ±100 for the full control effect; nearly all actives have a fitted effect of over 55% in size
#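 Constitutively active GLP-1R drives a cAMP-responsive luciferase in stably transfected HEK293 cells; test compounds are added after overnight (12 h) attachment and left 24 hr, and signal loss in luminescence marks inhibition.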
# An asterisk follows results filed as active; i = inactive; ? = inconclusive; · = not tested or not shown; [ ] = dose if it differs, or a comment. In the library only some 1.7% were active in any assay of this set; here they are far more common. Calls follow the shape of the dose curve; as a rule, active = well fitted curve in the direction sought with a large enough effect; inconclusive = small, poorly fitted or top-dose-only effect, or another doubt; inactive = no such curve, though single readings can be large; an effect the other way counts as inactive or inconclusive. Potency is read from the fitted curve at half-maximal effect.
SMILES,GLP1R ag,HEK293 tox,PTHR1 agonist,GLP-1R inv ag
CN1CC[C@H](c2c(O)cc(O)c3c(=O)cc(-c4ccccc4Cl)oc23)[C@@H](O)C1,-11%,·,·,·
CCOc1cccc(C(=O)Nc2ccc(S(=O)(=O)N(Cc3ccccc3)c3ccccc3)cc2)c1,·,2%,-16%,3.2µM*
CC1CCN(S(=O)(=O)c2ccc(NC(=O)CN3CCCC3)cc2)CC1,10%,7%,i,1.8µM*
COc1ccccc1/C=C/C(=O)Oc1cccc2cccnc12,7%,?,-37%,4.5µM*
COc1cccc(CN(C)C(=O)c2ccccc2Sc2ccccc2C#N)c1OC,12%,-11%,-13%,8.9µM*
Cc1ccc(SCCNC(=S)Nc2cc(C)cc(C)c2)cc1,1%,?,-36%,7.9µM*
CCOc1ccc(NC(=O)C2C(c3ccccc3)C2(Cl)Cl)cc1 (centres undefined),17%,-19%,-46%,?
CC1CCN(S(=O)(=O)c2ccc(NC(=O)C3CCN(C(=O)c4ccco4)CC3)cc2)CC1,9%,14%,-16%,2.8µM*
COc1cccc(CNC(=O)Cn2nc3c(cc2=O)CCCC3)c1OC,·,23%,i,1%
CCCCCCCCOc1ccccc1C(=O)Nc1ccc(C(=O)OCC[N+](C)(CC)CC)cc1,21%,·,·,·
Cc1nc(Nc2nc(CSc3nc4ccccc4[nH]3)cc(=O)[nH]2)nc2ccccc12,-4%,?,i,1.1µM*
O=Cc1ccccc1C=O,-3%,·,·,·
Cc1ccc(S(=O)(=O)c2cn(C)c3cc(N4CCCCCC4)c(F)cc3c2=O)cc1,·,1%,-9%,0%
CCOC(=O)c1ccc(Nc2c(-c3ccc(N(C)C)cc3)nc3nc[nH]n23)cc1,·,0%,-24%,15%
O=C(NCc1ccccc1)C1=C[C@@H](c2csc3ccccc23)C[C@@H](OCc2ccc(CO)cc2)O1,-1%,-6%,-20%,8.9µM*
COc1cc2cc(CNc3ccccc3)c(=O)n(CC(=O)Nc3cc(C)cc(C)c3)c2cc1OC,0%,5%,0%,1%
Cc1ccc(S(=O)(=O)N2CCCCC2)cc1NC(=O)CCCOc1ccccc1,8%,-6%,-9%,5.6µM*
COc1ccc(-c2nc3scc(CCNS(=O)(=O)c4ccc5c(c4)OCCO5)n3n2)cc1,·,-4%,-32%,16%
Cc1cc(C)c(NC(=O)CSc2nc(=O)[nH]c3c2CCCC3)c(C)c1,·,0%,-15%,7%
Cc1cccc(OCCCCn2c(C3CC(=O)N(c4ccccc4Cl)C3)nc3ccccc32)c1 (centres undefined),·,16%,i,4%
CCOc1ccc(NC(=O)NCCCCc2ccccc2)cc1,0%,6%,-24%,-29%
COc1cc(NC(=O)C2CCCN(S(=O)(=O)c3cn(C)cn3)C2)cc(OC)c1 (centres undefined),·,1%,i,-4%
c1ccc(CCn2nnnc2C(c2cccs2)N2CCN(Cc3ccc4c(c3)OCO4)CC2)cc1 (centres undefined),-1%,?,-14%,7.1µM*
CCCCN(CC)CCNC(=O)C1CCN(c2nnc(C)c3c(C)n(-c4ccc(C)cc4)nc23)CC1,·,?,-19%,10µM*
COc1cc(OC)cc(C(=O)Oc2c(CN3CCOCC3)cc(Cl)c3cccnc23)c1,0%,?,i,10µM*
SMILES,GLP1R ag,HEK293 tox,PTHR1 agonist,GLP-1R inv ag
CCCCN=C(NNc1ccc(Br)cc1)C(=O)OCC,2%,-20%,i,?
Cc1ccc(CCNC(=O)Cn2c(-c3cccs3)cc3ccccc32)cc1,·,1%,11%,-18%
CC(=O)N1CCCc2cc(S(=O)(=O)NCc3ccc(OC(C)C)cc3)ccc21,·,-5%,-26%,-20%
Cc1ccc(S(=O)(=O)c2c(O)cc(C)c(NS(=O)(=O)c3ccc(Br)cc3)c2C)cc1,-2%,-9%,-61%,?
COc1ccccc1NC(=O)Nc1ccc(C(=O)N2CCCCC2)cc1,8%,-14%,-6%,8.9µM*
O=c1cnc2ccccc2n1Cc1ccc(Br)cc1,25%,?,-25%,?
COc1ccc(Cl)cc1NC(=O)CSc1nc2ccccc2nc1N1CCCCC1,·,-5%,-17%,2%
O=C(N[C@@H]1CCC(=O)N(CC[C@H](Sc2ccc(Br)cc2)c2ccccc2)CC1)OCc1ccccc1,8%,-22%,-68%,?

# From PubChem
